Whole data set: some 33,000 sequences, median “E-score (-0.5 to 0.5)” near -0.021, cut for the highest 2% near 0.32. Only a selection was taken, and the highest values are over-represented in it overall.
What follows are sequences tested against T1, Zap1 (UniProt P47043) (assay: PBM E-score (8-mer binding enrichment) (E-score (-0.5 to 0.5)); higher = stronger / more preferred TF binding). Conditions: protein concentration: 200 nM; construct: GST-full length.
T1 sequence: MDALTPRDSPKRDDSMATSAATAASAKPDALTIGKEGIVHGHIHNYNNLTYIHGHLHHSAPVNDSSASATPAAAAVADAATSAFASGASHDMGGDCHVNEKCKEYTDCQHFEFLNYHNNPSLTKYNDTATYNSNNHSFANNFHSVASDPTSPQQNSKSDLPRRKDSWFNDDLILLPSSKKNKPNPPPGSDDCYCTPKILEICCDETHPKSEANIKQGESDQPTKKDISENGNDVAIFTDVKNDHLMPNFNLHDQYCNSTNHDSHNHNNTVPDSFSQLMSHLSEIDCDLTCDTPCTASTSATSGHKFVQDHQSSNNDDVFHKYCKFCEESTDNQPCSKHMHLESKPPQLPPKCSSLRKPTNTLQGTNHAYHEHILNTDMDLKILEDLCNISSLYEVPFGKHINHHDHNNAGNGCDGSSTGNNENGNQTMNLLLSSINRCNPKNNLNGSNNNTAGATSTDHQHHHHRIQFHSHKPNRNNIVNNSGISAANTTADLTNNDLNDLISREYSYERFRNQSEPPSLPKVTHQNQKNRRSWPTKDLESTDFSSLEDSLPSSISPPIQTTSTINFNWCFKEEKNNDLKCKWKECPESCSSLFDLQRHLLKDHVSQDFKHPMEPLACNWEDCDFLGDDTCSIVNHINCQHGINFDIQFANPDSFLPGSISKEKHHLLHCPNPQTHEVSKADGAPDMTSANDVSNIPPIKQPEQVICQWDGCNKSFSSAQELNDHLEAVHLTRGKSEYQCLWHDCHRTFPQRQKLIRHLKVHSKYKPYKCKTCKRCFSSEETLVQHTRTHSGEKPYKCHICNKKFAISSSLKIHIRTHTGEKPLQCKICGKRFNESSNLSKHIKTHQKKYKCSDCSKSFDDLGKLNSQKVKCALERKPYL
Protocol: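 Universal 'all 10-mer' protein binding microarrays (Agilent AMADID 015681) probed with GST-tagged S. cerevisiae TFs (full-length or DBD) made by in vitro transcription/translation (PURExpress), about 100-200 nM. Bound TF was detected with fluorescent anti-GST. Each ungapped 8-mer (which stands for itself and its reverse complement) is scored by the PBM enrichment score (E-score), a modified Wilcoxon-Mann-Whitney statistic from -0.5 to +0.5, computed with the Universal PBM Analysis Suite. Scale: above 0.35 generally sequence-specific binding.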

Sequence | PBM E-score
GCAGGTAA | 0.173
ATACCCTG | 0.306
ATACCCGA | 0.224
CTTGGCGC | 0.0977
ACCCTGGA | 0.161
CACAACAA | 0.0567
TAACCATA | 0.44
CTTACCAA | 0.0782
ACTACCAT | 0.269
GGGGTACA | 0.249
ATACTCTA | -0.0192
CCGGTACG | -0.136
CCCTACAA | 0.33
ATTTAACA | -0.0688
AAATGGAG | -0.132
ACTATAGG | 0.0613
AGTAGTTA | 0.11
AAAAGCGT | -0.06
GCCCTTGA | 0.00462
AACCTTAC | 0.318
AGGGTAGA | 0.135
CTCGCGAC | 0.0966
AGGAAACC | 0.272
CCCCTAAC | 0.232
CTGGTCAC | 0.148
ATATCTCC | -0.149

Sequence | PBM E-score
AAGTTGAT | -0.14
ACCCTGTG | 0.367
AAGCGGGC | -0.335
TTAATGAA | 0.187
GACTACCC | 0.301
AAAGGGGC | -0.00977
AACGGTTG | 0.123
CCAAGCCA | -0.122
GGCACAGA | -0.267
AGAAGTAC | -0.115
CAAGGTCA | 0.386
ACCCTTAC | 0.29
CCCCACGC | -0.0232
AGTGGAAG | -0.204
CCAAGTTA | 0.0627
AGGTGACA | 0.0888
CAAACCTA | 0.166
AAGGTCAT | 0.444
CTTCCCAA | -0.213
AGGGTCAT | 0.449
CAGGTTTC | 0.198
TCCATTCA | 0.0213
ACCCGTAA | 0.333
CTTCTACA | -0.0296
CAGGGTAA | 0.354
AAACCTAG | 0.051

Sequence | PBM E-score
CAGGTACC | 0.415
GAGCTATA | -0.233
AAAACCCA | 0.258
ATGGTTCC | 0.21
AGTAGCGG | -0.125
AACCCGGG | 0.324
CTTAGACC | -0.0476
GCCTCAAA | 0.00889
CTCGTAAG | 0.215
GAGGGTAC | 0.374
GAACCTCA | 0.189
AGGTTAAG | 0.383
CCAAGATC | -0.0112
AGGGTACT | 0.441
GGGTACCA | 0.4
CCTTAAGA | 0.155
TACCTCTA | 0.347
CCTTTAAC | 0.352
AGTCTTAG | -0.182
AGCCCCCT | -0.406
CAGTTAAG | 0.0515
CCTGTGAG | 0.133
ACAGATCA | 0.0477
GATAACGC | -0.11
TCACCAGA | 0.015
AGAGGTCG | 0.304

Sequence | PBM E-score
GCCCTAGC | -0.148
AACCTACT | 0.135
GCGGGTTA | 0.366
TACCACTA | 0.179
ATGGGTTA | 0.455
TTATATAA | 0.331
ACATACCG | -0.00488
AGAGCGTG | -0.169
CAAAACTG | 0.0208
CATTAACA | 0.0919
AACCAAGT | 0.271
ATTTCTCG | 0.176
CAGGTTCG | -0.158
TACCGTGA | 0.247
CCCTAAGG | 0.402
TGGTAACA | 0.0812
CGGTCACA | 0.163
TATACATA | 0.106
ACGGTGAA | -0.0282
ACAACCGC | 0.285
ATCCTAAT | 0.0542
AACAGGGT | 0.348
ATCTATCG | -0.167
CTGGGGTA | 0.269
AACCGCGC | 0.24
CCCTAACC | 0.33

Sequence | PBM E-score
AAGGTCTG | 0.15
CCCCCATA | -0.0168
GAGACCAC | 0.15
ATTTAACC | 0.418
CTGGGTAA | 0.185
GCCGCACC | 0.0244
ACCTACCC | 0.316
AAGGAGGA | -0.291
GGCCAGCC | -0.142
TAGTGCCA | -0.18
GTTATAAC | 0.401
AGCGGTTG | 0.216
CGAACCTA | 0.00467
CATATATA | 0.13
AATAACGT | 0.0381
CAACCCTC | 0.258
GGAGTTTA | -0.0721
CGCGATGA | 0.181
GCCGGTTA | 0.33
AACCCCAC | 0.344
ACCCTAAT | 0.407
ACGGGTAC | 0.231
CTGGCCGA | -0.318
GGTACCTA | 0.398
GGCGGTAA | 0.125
CTCGTCAC | 0.099

Sequence | PBM E-score
GGAGGGGA | -0.0565
ATGCTAGG | -0.159
TCGCGAGA | 0.117
ACCCTAAG | 0.457
CTACCTGA | 0.00976
CAAGGGTC | 0.355
CGCTCTCC | -0.119
TAACTAGA | 0.227
AAGGGTGC | 0.134
GACCCATA | 0.259
AGCTTTAT | -0.0486
GCCCACAC | -0.102
TAGCCTAA | -0.0154
CGCGGTTC | 0.181
CGTTAGTA | 0.0365
TCCAGCGA | -0.138
GGTAGCAA | 0.0702
GGAGTTAA | 0.029
GAACCCGA | 0.0725
AAATAACG | 0.042
ACGTTGAG | -0.0801
GTACCCAA | 0.234
AGAGCGAA | -0.124
AGGTTATC | 0.463
GCCCCACC | 0.283
CCGTTTGC | 0.0589

Sequence | PBM E-score
CGTTAGAG | -0.109
AATGACTA | -0.136
ACAACCGA | 0.234
ATGGTTTA | 0.191
CACCTTTA | 0.118
GACCAAGA | 0.0225
AACCAGGT | 0.201
TAAGGGGA | 0.00031
GAAGCAAC | 0.106
CGAAGCAG | -0.165
ACCATAAA | 0.384
AAGGGTGA | 0.293
ACCCTTCC | 0.281
CCAGTTTA | 0.073
ACCGCACT | 0.109
CGAACACA | 0.085
AAGAGATG | -0.16
CAACTGTC | -0.0568
ACGTTGGG | -0.01
GGGTAATA | 0.348
ACTATAGT | 0.197

From the supplement of paper PMC3334620
